Data taken from PubChem BioAssay (EPA / NIEHS).
Activity calls are given as the source filed them. How the source made its calls: active means hit-call score of the fitted dose curve at least 0.9, where 1 is the maximum; inactive means score below 0.9.

Assay: APR_HepG2_P-H2AX_1hr: Apredica 1-hour HepG2 Assay for H2AX Phosphorylation (AID 2282673)
Conditions: high-content imaging, actives raise or lower the signal
Method: APR_HepG2_1hr is a cell-based, multiplexed-readout assay that uses HepG2, a human liver cell line, with measurements taken at 1 hour after chemical dosing in a 384-well plate.APR_HepG2_P-H2AX_1hr is one of 10 assay component(s) measured or calculated from the APR_HepG2_1hr assay. It is designed to make measurements of dna content, a form of viability reporter, as detected with fluorescence intensity signals by HCS Fluorescent Imaging technology.Data from the assay component APR_HepG2_P-H2AX_1hr was analyzed into 1 assay endpoint. This assay endpoint, APR_HepG2_P-H2AX_1hr, was analyzed with bidirectional fitting relative to DMSO as the negative control and baseline of activity. Using a type of viability reporter, measures of protein for gain or loss-of-signal activity can be used to understand the signaling at the pathway-level as they relate to the gene . Furthermore, this assay endpoint can be referred to as a primary readout, because this assay has produced multiple assay endpoints where this one serves a signaling function. To generalize the intended target to other relatable targets, this assay endpoint is annotated to the dna binding intended target family, where the subfamily is cellular response to DNA damage stimulus.
Cells were treated with dimethyl sulfoxide (DMSO) as a solvent control at a final concentration of 0.5% v/v or with compounds in DMSO with a resulting final DMSO concentration of 0.5% v/v. Compound treatment was done at concentrations of 0.39, 0.78, 1.56, 3.12, 6.24, 12.5, 25, 50, 100, and 200 uM in duplicate on each plate. Cells were treated with compounds for 1, 24, or 72 hr. Carbonyl […] m-chloro-phenylhydrazone (CCCP) and taxol were used as positive controls for mitochondrial function and cytoskeletal stability, respectively; DMSO served as the negative control for this experiment. Cells were fixed by the direct addition of 50 uL formaldehyde in Hank's Balanced Salt Solution (HBSS) to a final concentration of 3.7%. After incubation in the fixation medium for 30 min at room temperature (293-298 K), cells were rinsed twice with HBSS and treated with cell permeabilization buffer (16 uL of 0.5% Triton X-100) for 10 min at room temperature (293-298 K) before labeling. For mitochondrial membrane potential and mitochondrial measurements, pre-fixed cells were incubated with 50 uL of MitoTracker Red CMXRos (Invitrogen) at a concentration of 250 nM for 30 min before fixation. In the remaining cases, post-fixed cells were labeled by incubation with a multiplexed mixture of primary antibodies in HBSS for 60 min at room temperature (293-298 K) to detect immunoreactivity of c-Jun (1:500), phospho-histone H3 (1:100), phospho-histone H2A.x (1:200), p53 (1:400), alpha-tubulin (1:200) and Hoechst 33342 (2 ug/mL). Cells were labeled for multiplexed imaging on two separate plates: a) Hoechst 33342, MitoTracker Red, phospho-histone H3, and alpha-tubulin, and b) Hoechst 33342, phospho-histone H2A.x, and c-Jun. A final rinse with HBSS (50 uL) was performed before analysis. The primary and secondary antibodies for the proteins were phospho-histone H3 (rabbit anti-phospho-histone H3 and FITC-donkey anti-rabbit IgG), phospho-histone H2A.x (mouse anti-phospho-histone H2A.x and FITC-donkey anti-mouse IgG), c-Jun (rabbit anti-phospho-c-Jun and Cy3-donkey anti-rabbit IgG), p53 (sheep anti-p53 and Cy5-donkey anti-sheep IgG), alpha-tubulin (mouse anti-alpha-tubulin and Cy5-donkey anti-mouse IgG). These antibodies are available as the CellCiphr HepG2 assay kit (Millipore).Digital images of each well were captured using a Cellomics ArrayScan VTI (Thermo Scientific Cellomics) (0.8 NA objective, 0.63x optical coupler, and XF-93 filter set) at 20x magnification. The images were acquired using the autofocus feature of the ArrayScan instrument, which entails the following steps. First, the camera focuses on channel 1 (Hoechst 33342), where nuclei are identified. Second, a Z offset of 1 um is used for capturing mitochondria (MitoTracker Red). […]

Row | SMILES | outcome | AC50
1 | C#CCC1=C(C)C(OC(=O)C2C(C=C(C)C)C2(C)C)CC1=O (stereo not given) | inactive | 
2 | CC(=NC#N)N(C)Cc1ccc(Cl)nc1 | inactive | 
3 | CCOC(=O)COc1cc(-c2nn(C)c(OC(F)F)c2Cl)c(F)cc1Cl | inactive | 
4 | CN(C)NC(=O)CCC(=O)O | inactive | 
5 | CC(Oc1cccc(Cl)c1)C(=O)O (stereo not given) | inactive | 
6 | CN1COCN(Cc2cnc(Cl)s2)C1=N[N+](=O)[O-] | inactive | 
7 | CCOP(=S)(OCC)SCCSCC | inactive | 
8 | C[N+]1(C)CCCCC1 | inactive | 
9 | CCOP(=O)(OCC)Oc1cc(C)nc(C(C)C)n1 | inactive | 
10 | CC(C)=CC1C(C(=O)OCN2C(=O)C3=C(CCCC3)C2=O)C1(C)C (stereo not given) | inactive | 
11 | CCc1cnc(C2=NC(C)(C(C)C)C(=O)N2)c(C(=O)O)c1 (stereo not given) | inactive | 
12 | CCOP(=O)(SC(C)CC)N1CCSC1=O (stereo not given) | inactive | 
13 | CCC(CC)Nc1c([N+](=O)[O-])cc(C)c(C)c1[N+](=O)[O-] | inactive | 
14 | Cc1nn(-c2cc(NS(C)(=O)=O)c(Cl)cc2Cl)c(=O)n1C(F)F | inactive | 
15 | CCCOCC(=Nc1ccc(Cl)cc1C(F)(F)F)n1ccnc1 | inactive | 
16 | CCOP(=S)(OCC)Oc1ccc([N+](=O)[O-])cc1 | inactive | 
17 | N#CSCSC#N | inactive | 
18 | COP(=O)(OC)C(O)C(Cl)(Cl)Cl (stereo not given) | inactive | 
19 | Cc1ccn2nc(S(=O)(=O)Nc3c(F)cccc3F)nc2n1 | inactive | 
20 | CCCCN(CC)c1c([N+](=O)[O-])cc(C(F)(F)F)cc1[N+](=O)[O-] | inactive | 

Row | SMILES | outcome | AC50
21 | CCCOc1nn(C(=O)NS(=O)(=O)c2ccccc2C(=O)OC)c(=O)n1C | inactive | 
22 | CCCSP(=O)(OCC)Oc1ccc(Br)cc1Cl (stereo not given) | inactive | 
23 | CC(C)[C@H](C(=O)O[C@H](C#N)c1cccc(Oc2ccccc2)c1)c1ccc(Cl)cc1 | inactive | 
24 | CC(COc1ccc(Oc2ccccc2)cc1)Oc1ccccn1 (stereo not given) | inactive | 
25 | COP(=O)(NC(C)=O)SC (stereo not given) | inactive | 
26 | CCCSP(=O)(OCC)SCCC | inactive | 
27 | CC(C)N(C(=O)SCC(Cl)=C(Cl)Cl)C(C)C | inactive | 
28 | CCNc1nc(Cl)nc(NC(C)(C)C#N)n1 | inactive | 
29 | S=C1NCCN1 | inactive | 
30 | COc1ccc(C(=CC(=O)N2CCOCC2)c2ccc(Cl)cc2)cc1OC | inactive | 
31 | CCOP(=S)(OCC)Oc1cc(C)nc(C(C)C)n1 | inactive | 
32 | CCOC(=O)CC(SP(=O)(OC)OC)C(=O)OCC (stereo not given) | inactive | 
33 | CCCCSP(=O)(SCCCC)SCCCC | inactive | 
34 | CNc1cnn(-c2cccc(C(F)(F)F)c2)c(=O)c1Cl | inactive | 
35 | COP(=O)(OC)SCn1c(=O)oc2cc(Cl)cnc21 | inactive | 
36 | C#CC(C)(C)NC(=O)c1cc(Cl)cc(Cl)c1 | inactive | 
37 | Nc1c(Cl)cc([N+](=O)[O-])cc1Cl | inactive | 
38 | CC[C@H](C)[C@H]1O[C@]2(C=C[C@@H]1C)C[C@@H]1C[C@@H](C/C=C(\C)[C@@H](O[C@H]3C[C@H](OC)[C@@H](O[C@H]4C[C@H](OC)[C@@H](NC)[C@H](C)O4)[C@H](C)O3)[C@@H](C)/C=C/C=C3\CO[C@@H]4[C@H](O)C(C)=C[C@@H](C(=O)O1)[C@]34O)O2 |  | 16.8 µM (active)
39 | CC(C1CC1)C(O)(Cn1cncn1)c1ccc(Cl)cc1 (stereo not given) | inactive | 
40 | CCOP(=S)(Oc1cnc(C(C)(C)C)nc1)OC(C)C (stereo not given) | inactive | 
